{"source": "PubChem BioAssay (NCI)", "note": "Compounds without any hit were thinned out: in the full panel of roughly 83,000, 20% have a hit.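 The test compound was applied at a single concentration to cells in 96-well plates for 48 hours, and percent growth was recorded.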 Values without a mark were called inactive. The source made the active and inactive calls. Rule for the calls: active = growth percent below 10; inactive = the rest.", "data": [{"test_system": "HL-60(TB) leukemia", "test": "NCI-60 one-dose screen, 48 h (100 = growth as untreated, 0 = no growth, -100 = all killed)", "details": "10 µM unless noted", "values": [{"smiles": "O=C1C(Cl)=C(NCCCCCCNC2=C(Cl)C(=O)c3ccccc3C2=O)C(=O)c2ccccc21", "growth": "55.7%"}, {"smiles": "CCCCSc1cc(C)nc(N)n1", "growth": "96.6%"}, {"smiles": "Cc1ccc2nc(/C(C#N)=C(/CCCO)NC(Cc3ccccc3)C(=O)OCc3ccccc3)[nH]c(=O)c2c1", "note": "(stereo not given)", "growth": "122%"}, {"smiles": "Nc1cc2nc3ccccc3sc-2cc1=O", "growth": "6.95% (active)"}, {"smiles": "COc1ccc(NC(=S)Nc2ccccn2)cc1", "growth": "84.9%"}, {"smiles": "C=C(C)[C@@H]1CC[C@]2(C(=O)N3CCNCC3)CC[C@]3(C)[C@H](CC[C@@H]4[C@@]5(C)C/C(=C/c6ccncc6)C(=O)C(C)(C)[C@@H]5CC[C@]43C)[C@@H]12", "growth": "99.7%"}, {"smiles": "CC(=O)OCC1OC(OC2=C(CC=C(Cl)Cl)C(=O)c3ccccc3C2=O)C(OC(C)=O)C(OC(C)=O)C1OC(C)=O", "note": "(stereo not given)", "growth": "0.376% (active)"}, {"smiles": "CC1CCC(C)(C)c2ccccc21", "note": "(stereo not given)", "growth": "109%"}, {"smiles": "O=C1c2cc3c(cc2-c2c1c1ccc(Cl)cc1c(=O)n2C[C@H](O)[C@@H](O)[C@H](O)CO)OCO3", "growth": "-5.75% (active)"}, {"smiles": "COc1ccc(NC(=O)c2ccc(-c3ccccc3)cc2)c(C(N)=O)c1", "growth": "61.7%"}, {"smiles": "N#CC1=C(N)Oc2c(sc3c(Br)cccc23)C1c1ccc([N+](=O)[O-])cc1", "note": "(stereo not given)", "growth": "-13.7% (active)"}, {"smiles": "COc1ccc2oc(=O)cc(C3c4ccc([nH]4)C(c4cc(=O)oc5ccc(OC)cc45)c4ccc([nH]4)C(c4cc(=O)oc5ccc(OC)cc45)c4ccc([nH]4)C(c4cc(=O)oc5ccc(OC)cc45)c4ccc3[nH]4)c2c1", "note": "(stereo not given)", "growth": "-14.5% (active)"}, {"smiles": "COc1ccc2sc(-n3nc4nc5n(c(=O)c4c3N)-c3ccccc3Sc3ccccc3-5)nc2c1", "growth": "66.6%"}, {"smiles": "Cn1c(=O)c2c(c3ccccc31)OC(N)=C(C#N)C21C(=O)c2ccccc2C1=O", "growth": "98.1%"}, {"smiles": "CCCCCCCCCCCCCCCCCCOCC(COP(=O)([O-])OCC[N+](C)(C)C)OC", "note": "(stereo not given)", "growth": "46.4%"}, {"smiles": "CN(C)C[C@@H]1CCn2cc(c3ccccc32)C2=C(C(=O)NC2=O)c2cn(c3ccccc23)CCO1", "growth": "-23.5% (active)"}, {"smiles": "C=C1C(=O)O[C@H]2[C@H]1CC/C(CNS(=O)(=O)c1ccc3ccccc3c1)=C\\CC[C@@]1(C)O[C@@H]21", "growth": "-48.4% (active)"}, {"smiles": "COc1cc(C(=O)/C=C/c2cccc(Nc3ccnc4cc(Cl)ccc34)c2)cc(OC)c1OC", "growth": "5.47% (active)"}, {"smiles": "CC1(C=O)NC(=O)NC1=O", "note": "(stereo not given)", "growth": "87.5%"}, {"smiles": "COc1ccc(Nc2c3ccccc3nc3ccccc23)cc1", "growth": "12.8%"}, {"smiles": "CN(C)c1ccc(C2(Cl)c3ccccc3N(C)c3ccccc32)cc1", "growth": "17.5%"}, {"smiles": "NCCNc1nc2ccc(F)cc2c2c(=O)c3cc(F)ccc3sc12", "growth": "21.2%"}, {"smiles": "CSc1nn(-c2ccccc2)c2ncnc(Oc3ccc(C)cc3)c12", "growth": "98.3%"}, {"smiles": "COc1c(B(O)O)cccc1-c1nc2ccc3[nH]ncc3c2c2c1C1CCC2C1", "note": "(stereo not given)", "growth": "20%"}, {"smiles": "C=C(C)[C@@H]1CCC[C@]2(C(=O)OC)CC[C@]3(C)[C@@H](CC[C@@H]4[C@@]5(C)CCCNC(C)(C)[C@@H]5CC[C@]43C)[C@@H]12", "growth": "96.7%"}, {"smiles": "CN(C)CC(O)c1ccc(/C=C/c2ccc(Cl)cc2)cc1", "note": "(stereo not given)", "growth": "-43.6% (active)"}, {"smiles": "COc1ccc(C2=NN(C(=O)c3cc(-c4ccc(C)cc4)nc4ccccc34)C(c3cc(-c4ccccc4)nn3-c3ccccc3)C2)cc1", "note": "(stereo not given)", "growth": "90.6%"}, {"smiles": "CN(C)CCCC(C#N)c1ccccc1", "note": "(stereo not given)", "growth": "118%"}, {"smiles": "O=C(Nc1nc2ccccc2s1)Nc1ccc([N+](=O)[O-])cc1Cl", "growth": "78.8%"}, {"smiles": "Cc1ccc2c(c1)C(=O)/C(=C/c1ccc(OCC(=O)c3ccccc3)cc1)O2", "growth": "69.9%"}, {"smiles": "Fc1ccc(NC(c2ccc(F)cc2)C2CCN(CCCCc3ccccc3)CC2)cc1", "note": "(stereo not given)", "growth": "10.8%"}, {"smiles": "O=C(O)c1cc([N+](=O)[O-])ccc1Br", "growth": "105%"}, {"smiles": "CC(C)=CC(=O)OCC(=O)O[C@@H]1C[C@]2(C(C)C)O[C@@]1(C)[C@@H]1CC[C@@H](C)[C@H]1[C@@H]2OC(=O)/C=C/c1ccccc1", "growth": "85%"}, {"smiles": "CC1CCC2(C(=O)O)CCC3(C)C(=CCC4C5(C)CC(O)C(O)C(C)(CO)C5C(O)CC43C)C2C1C", "note": "(stereo not given)", "growth": "118%"}, {"smiles": "Cc1nn(-c2ccccc2)c2nc3c(nc12)C1=NCCN1C(c1ccc(Cl)cc1)N3", "note": "(stereo not given)", "growth": "70.7%"}, {"smiles": "CC(C)(C)OC(=O)N1CCN(c2ccc(N)cc2)C(=O)C1", "growth": "102%"}, {"smiles": "O=C(/C=C/c1ccccc1)N(C1CCCCC1)C1CCCCC1", "growth": "74%"}, {"smiles": "Cc1cc(C)cc(Nc2nccc(-c3c(-c4ccc(F)cc4)ncn3C3CCNCC3)n2)c1", "growth": "-58.9% (active)"}, {"smiles": "CC(C)(C)n1cc(-c2ccnc(NCCNS(=O)(=O)c3ccc(O)cc3)c2)c(-c2cccc(O)c2)n1", "growth": "101%"}, {"smiles": "COc1cc(C2CC(c3cccc(Nc4ccncc4)c3)=NN2c2ccccc2)cc(OC)c1OC", "note": "(stereo not given)", "growth": "-43.8% (active)"}]}]}
